Screening data deposited in PubChem BioAssay by National Center for Advancing Translational Sciences (NCATS).
GLA spleen mod = alpha-galactosidase A (human) modulation; P06280; 240,000 tested, 0.008% active; Potency, µM (series often up to 80 µM), actives largely listed as inhibitors; human spleen homogenate, 4MU-alpha-Gal fluorescence, 40 min
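qHTS titration in buffer at pH 5.0. Alpha-galactosidase activity in spleen homogenate was measured via 4-methylumbelliferone release from 1 mM fluorogenic substrate after 40 min at 37C and a pH 10 stop. AC50 came from Hill fits of control-normalized data.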
12-hLO inh = blocks human 12-lipoxygenase activity; purified 12-hLO, xylenol orange hydroperoxide absorbance; 150,000 tested, 0.12% active; Potency, µM (top dose mostly 57.1 µM), most hits filed as inhibitors; P18054; further: nearly all actives have a fitted effect of over 55% in size
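Xylenol orange chromogenic assay: hydroperoxide from 12hLO oxidises Fe(II), giving red-shifted Fe(III)-XO absorbance. Conditions: 150 nM enzyme, 40 uM arachidonic acid, 25 mM Hepes pH 7.0, 0.01% Triton X-100, 30 min, room temperature.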
PNC assembly inh = blocks assembly of the perinucleolar compartment; 140,000 tested, 3.1% active; activity change (PNC), negative = inhibition, % at 10 µM; PC3M PTB-GFP, PNC prevalence imaging, 16 h; active compounds read low;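 active means readout at or below -70, meaning at least 70% loss of cells showing the perinucleolar compartment, a nuclear body marking cancer cells; inconclusive means readout between -30 and a set limit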
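PC3M cells stably expressing PTB-GFP, 750–1000 cells/well, treated 16 h at 37 °C with compound (23 nl of library stock), in duplicate. After paraformaldehyde fixation and Hoechst stain, imaged at 20x; PNC prevalence scored by image analysis.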
ALDH1A1 inh = inhibitors of human aldehyde dehydrogenase 1A1 | Purified ALDH1A1, NADH fluorescence, propionaldehyde substrate | Potency, µM (top dose mostly 75.3 µM), usual class: inhibitors | 220,000 tested, 7.3% active | AID 1030; active means well fitted inhibition curve with a large enough effect, not every such curve was filed as active; inconclusive means small, poorly fitted or top-dose-only effect, or another doubt; inactive means no such curve, though single readings can be large or run the other way
GLA inh pH 4.5 = inhibitors of human alpha-galactosidase A at pH 4.5 | AID 1467 | activity change, negative = inhibition, % at 105 µM | 230,000 tested, under 10 active | purified enzyme, 4-MU-alpha-Gal fluorescence, pH 4.5
Target sequence (P06280 whole entry, looked up): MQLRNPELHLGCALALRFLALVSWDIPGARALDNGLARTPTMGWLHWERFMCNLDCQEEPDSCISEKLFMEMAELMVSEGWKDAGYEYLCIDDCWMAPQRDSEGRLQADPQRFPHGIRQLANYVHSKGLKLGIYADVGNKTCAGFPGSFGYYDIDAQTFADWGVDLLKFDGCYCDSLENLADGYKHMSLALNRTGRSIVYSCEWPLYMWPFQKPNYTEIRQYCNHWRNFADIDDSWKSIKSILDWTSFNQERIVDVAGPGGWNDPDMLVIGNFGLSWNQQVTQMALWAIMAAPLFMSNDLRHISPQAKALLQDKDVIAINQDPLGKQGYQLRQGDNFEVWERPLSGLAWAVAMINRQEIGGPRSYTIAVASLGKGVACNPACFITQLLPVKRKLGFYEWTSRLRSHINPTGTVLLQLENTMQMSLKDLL
HPGD inh = HPGD (human) dehydrogenase inhibition. AID 894. Potency, µM, actives largely listed as inhibitors. 150,000 tested, 4.3% active. P15428. purified HPGD, NADH fluorescence kinetic, PGE2 substrate; active means well fitted inhibition curve with a large enough effect, not every such curve was filed as active; inconclusive means small, poorly fitted or top-dose-only effect, or another doubt; inactive means no such curve, though single readings can be large or run the other way
Target sequence (P15428 whole entry, looked up): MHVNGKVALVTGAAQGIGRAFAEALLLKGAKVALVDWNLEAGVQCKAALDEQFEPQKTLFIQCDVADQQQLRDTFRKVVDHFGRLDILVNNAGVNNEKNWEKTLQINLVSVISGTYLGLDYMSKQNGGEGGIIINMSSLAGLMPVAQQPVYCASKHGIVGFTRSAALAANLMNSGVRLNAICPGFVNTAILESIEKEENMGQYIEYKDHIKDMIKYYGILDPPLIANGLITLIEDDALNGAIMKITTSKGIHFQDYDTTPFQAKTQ
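NADH formation kinetics: reaction with 30 uM PGE2 and 1 mM NAD+ (final), 20 nM enzyme, Tris-HCl pH 8 with Tween 20, after 15 min compound preincubation at room temperature. Fluorescence change, last versus first of five reads.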
A number is an active result; . = inactive; ? = inconclusive; / = not tested or not shown; [ ] = dose if it differs, or a comment. In the library only some 10% were active in any assay of this set; here they are far more common. Unless noted, the call rests on the fitted dose curve; in most records, active means well fitted curve in the direction sought with a large enough effect; inconclusive means small, poorly fitted or top-dose-only effect, or another doubt; inactive means no such curve, though single readings can be large; an effect the other way counts as inactive or inconclusive.

SMILES	GLA spleen mod	12-hLO inh	PNC assembly inh	ALDH1A1 inh	GLA inh pH 4.5	HPGD inh
O=C(Nc1nc2ccccc2s1)c1ccc(N2CCCCC2)c([N+](=O)[O-])c1	.	.	.	11µM	.	.
COc1ccc(CCN2C(=O)C3C4C=CC(C3C2=O)C2C(=O)N(CCc3ccc(OC)c(OC)c3)C(=O)C42)cc1OC (stereo not given)	.	.	.	.	.	.
CC(C)CCn1c(Oc2ccc(Cl)cc2)nc2c1c(=O)n(C)c(=O)n2C	.	.	.	7.94µM	.	.
CSc1cccc(NC(=O)/C=C/c2ccco2)c1	.	/	/	3.2µM	.[21.1 µM]	/
CC1CCCN(CCCCOc2cccc(Br)c2)C1 (stereo not given)	.	.	?	.	.	.
O=C(CSc1nnnn1-c1ccc(Cl)cc1)NC(=O)Nc1ccc2c(c1)OCCO2	.	.	.	.	.	.
COCCn1cnnc1SCC(=O)Nc1ccc(Br)cc1F	.	/	/	12.6µM	.	/
C=C(CC(=O)O)C(=O)O (tested in a mixture with another compound)	/	.[11.4 µM]	/	.[13.5 µM]	/	.
COc1ccc(C(=O)/C=C/c2ccc(OC)c(Cn3nnc4ccccc43)c2)cc1	.	.	?	11.2µM	.	?
Cc1ncc(CSC(=N)N)n1Cc1ccccc1	/	.[11.4 µM]	/	.[13.5 µM]	/	.
COC(=O)c1sc(NC(=O)C(C)C)c(C(=O)OC)c1C	.	.	.	?	.	?
CCC[C@@H]1CC(C(=O)NC(C2O[C@H](SC)C(OP(=O)(O)O)[C@H](O)[C@H]2O)[C@H](C)Cl)N(C)C1 (stereo not given in full)	.	/	/	/	/	/
O=C(CSc1nc2ccccc2n1CC(=O)N1CCCC1)Nc1ccc2c(c1)OCO2	.	.	.	?	.	.
C#CCOc1ccc(/C=N/NC(=O)c2cccnc2)cc1OCC	.	/	/	.	.	/
CC[C@@H](Nc1ncnc2nc[nH]c12)C(=O)O	/	.[11.4 µM]	/	.[13.5 µM]	/	.
O=C(O)CCC(=O)C(=O)O (tested in a mixture with another compound)	.	.	/	.	.	.
CCC(=O)Nc1nc(=S)ss1	.	.	?	2µM	.	10µM
Cc1ccc(Cc2c(C)nc3nc(SCC(=O)NCc4ccco4)nn3c2C)cc1	.	.	?	.	.	.
O=C(CNC(=O)c1ccccc1)OCC(=O)N1c2ccccc2Sc2ccccc21	.	.	.	.	.	.
O=C(N[C@@H](Cc1ccccc1)C(=O)OCC(=O)N1CCOCC1)c1cccs1	.	/	/	.	.	/
CCCCOc1ccc(CN2CCC(O)CC2)cc1	.	.	-100	32µM	.	.
CCNC(=S)N(Cc1cc2cccc(C)c2[nH]c1=O)C1CCCC1	.	.	-119	?	.	.
CC(C)CCNC(=O)C(c1ccncc1)N(Cc1cccs1)C(=O)Cn1nnc(-c2ccc(F)cc2)n1 (stereo not given)	.	.	-100.0	?	?	.
CCCCCOC(=O)C1=C(C)Nc2nnnn2C1c1ccccc1Cl (stereo not given)	.	.	.	2µM	.	.
CC(C)Nc1nnc(Sc2ccc(Cl)cc2[N+](=O)[O-])s1	.	.	.	.	.	?
SMILES	GLA spleen mod	12-hLO inh	PNC assembly inh	ALDH1A1 inh	GLA inh pH 4.5	HPGD inh
CCOCc1nnc(NC(=O)c2cc(OC)c(OC)cc2[N+](=O)[O-])s1	.	/	/	.	.	/
O=C(NC1CC1)c1nc2c(nnn2Cc2ccccc2Cl)c(=O)[nH]1	.	.	?	.	.	16µM
C/C(=N/NC(=O)CNC(=O)C(c1ccccc1)c1ccccc1)c1ccco1	.	/	/	/	.	/
Nc1nc(NCc2ccco2)nc(N2CCCCCC2)c1[N+](=O)[O-]	.	.	.	1.58µM	.	.
CC(=O)c1cccc(-n2c(CCC(=O)O)ccc2-c2cccs2)c1	.	.	.	7.94µM	.	.
COc1ccc(C2C(C(=O)NCC3CCCO3)CCC(=O)N2c2ccc3c(c2)OCO3)cc1 (stereo not given)	.	.	.	14µM	.	.
CCCC(=O)c1ccc2c(c1)OCCO2	.	.	.	.	.	28µM
Cc1cccc(CNc2cc(-c3ccccc3C)ncn2)c1	.	.	/	?	.	16µM
N#Cc1ccccc1NC(=O)Nc1ccc(Cl)cc1	?	.	-109	?	.	.
Nc1nc2ccccc2n1/N=C/c1ccc([N+](=O)[O-])s1	.	.	-83	.	.	.
CCC/C=C(\CCC)C(NS(=O)(=O)CC12CCC(CC1=O)C2(C)C)c1ccc(C(=O)OC)cc1 (stereo not given)	.	.	/	10µM	.	22µM
Cc1ccccc1Cn1c(CN2CCN(C(=O)c3ccco3)CC2)nc2c1c(=O)n(C)c(=O)n2C	.	.	.	?	.	.
COCC(=O)N1CCC2(CC1)CCN(c1ccccn1)CC2	.	.	/	?	/	?
Clc1cccc(-c2nn3c(Cn4cnc5ccccc54)nnc3s2)c1	.	.	?	10µM	.	25µM
COC(=O)C1CCN(C(=O)COc2ccc(Cl)cc2)CC1	.	.	.	.	.	.
CCOc1ccc(CSCCNC(=S)Nc2ccccc2)cc1	.	?	-92	.	.	.
O=C1C2C3C=CC(C4CC34)C2C(=O)N1/N=C/c1ccc(-c2ccc([N+](=O)[O-])cc2)o1 (stereo not given)	.	/	/	.	.	/
O=C(Cc1ccccc1)Nc1ccccc1C(=O)Nc1ccccc1	.	.	-120	.	.	?
CCCc1nc2sc3c(c2c(=O)n1NC(=O)c1ccco1)CC(C)(C)OC3	.	.	.	?	.	.
O=S(=O)(c1cnc(Cl)c(Br)c1)N1CCN(c2ncccn2)CC1	.	/	/	0.35µM	.	/
CCOc1ccc(C(C)C)cc1S(=O)(=O)N1CCOCC1	.	/	/	8.91µM	.	/
Cc1ccc(N2C(=O)CC(Sc3cccs3)C2=O)cc1 (stereo not given)	.	/	/	2.2µM	.	/
COc1ccc(N(C(=O)c2ccccc2C)S(=O)(=O)c2cccs2)cc1	.	.	-96.7	11.2µM	.	.
CC(C)OC(=O)c1nnn(-c2nonc2N)c1CN1CCc2ccccc2C1	.	.	.	?	.	.
Cc1cc(C=C2C(=O)c3ccccc3C2=O)c(C)n1-c1ccccc1	.	.	.	16µM	.	.
SMILES	GLA spleen mod	12-hLO inh	PNC assembly inh	ALDH1A1 inh	GLA inh pH 4.5	HPGD inh
CCOP(=O)(OCC)C(=Cc1cc(C(C)(C)C)c(O)c(C(C)(C)C)c1)P(=O)(OCC)OCC	.	/	/	/	/	/
CCCCOc1ccc(NC(=S)Nc2cc(C)nc(SCCCC)n2)cc1	.	.	.	.	.	.
CCOC(=O)C1CCCN(C2CC(=O)N(c3cccc(C)c3)C2=O)C1 (stereo not given)	.	.	.	?	.	.
O=C(NCCNCc1ccccn1)c1ccco1	.	/	/	.	.	/
Cc1ccc(SCCC(=O)NCCSCc2ccco2)cc1	.	/	/	?	.	/
CC1CCN(c2nncc3ccccc23)CC1	.	.	-93.3	.	.	.
COc1cc(C(=O)N2CCN(C(=O)COc3ccc4ccccc4c3)CC2)cc(OC)c1OC	.	.	.	?	.	.
